Screening results: PubChem BioAssay, several laboratories
Anthrax LF inh2: inhibitors of Bacillus anthracis lethal factor protease; P15917; inhibition, % at 10 µM; 360,000 tested, 0.12% active; AID 588501; multiplex microsphere protease cleavage assay, LF
BoNT F protease: inhibitors of Botulinum neurotoxin F light chain protease | Multiplex microsphere protease cleavage assay, flow cytometry | inhibition, % at 10 µM | 360,000 tested, 0.22% active | AID 588497; in the data active = inhibition above about 35%, passing the limit was not always enough; inconclusive = no clear call, values can overlap the other calls
Bead autofluor: flagged as autofluorescent in microsphere protease counterscreen; compound autofluorescence counterscreen, microsphere flow cytometry; stronger effect = higher value; fluorescence intensity (test concentration not listed); 360,000 tested, 3.1% active; in the data active = fluorescence intensity above about 16000; inconclusive = no clear call, values can overlap the other calls
PfHsp40 rescue: compounds rescuing yeast from Plasmodium falciparum HSP40 toxicity. S. cerevisiae expressing PfHsp40, growth rescue, ATP luminescence. growth rescue, % at 12.5 µM. 340,000 tested, 0.68% active. AID 504582; in the data active = growth rescue above about 28%, passing the limit was not always enough; inconclusive = no clear call, values can overlap the other calls;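 also: yeast W303a lacking pdr1 and pdr3 grown in galactose medium; growth measured after three days at 30 °C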
BoNT A protease: BoNT A light chain protease inhibition. multiplex microsphere protease substrate cleavage, flow cytometry. inhibition, % at 10 µM. 360,000 tested, 0.17% active. AID 588499
MazEF act: increases E. coli MazEF RNase cleavage of RNA. FAM/BHQ RNA-DNA oligo cleavage fluorescence, 5 h. 350,000 tested, 0.32% active. activation, % at 20 µM. P0AE70; in the data active = activation above about 50%
Target sequence (P0AE70 whole entry, looked up): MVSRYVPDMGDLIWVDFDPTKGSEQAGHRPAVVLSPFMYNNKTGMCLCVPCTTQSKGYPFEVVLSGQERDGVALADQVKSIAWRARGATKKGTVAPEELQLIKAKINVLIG
Each line names hits and unclear results; the compound was inactive in the other large screens. In the library only some 4.3% were active in any assay of this set; here they are far more common. Rule as the data show it, unless noted: active = inhibition above about 30%; inconclusive = no clear call, values can overlap the other calls; inactive = below that.

CCCc1cc(Nc2cccc(OC)c2)n2ncnc2n1	Bead autofluor 23259
CC1(C)Cc2cccc(OCC(=O)Nc3ccccc3N3CCOCC3)c2O1	Bead autofluor 16540
Cc1ccc(C(=O)Nc2nnc(C3CCCCC3)s2)o1	Bead autofluor 23882
N/C(=N\OC(=O)c1ccc(Cl)c([N+](=O)[O-])c1)c1ccccc1	BoNT F protease 63.0
O=C(CN1CCOCC1)Nc1ccc(OC(F)(F)F)cc1	none
Nc1ccn([C@@H]2O[C@H](CNC(=O)[C@@H](Cc3cccnc3)NC=O)[C@@H](O)[C@H]2O)c(=O)n1	none (no result: PfHsp40 rescue)
CC(C)(C)NC1=CC(=O)OC12CCCCC2	Bead autofluor 23197
C/C(=N/NC(=O)c1cc2ccccc2cc1O)c1ccco1	Bead autofluor inconclusive, PfHsp40 rescue 77
CCOC(=O)c1c[nH]c2c(C(=O)c3ccccc3)cc(Cl)cc2c1=O	none
CCc1ccc(N(CC(=O)NC(C)(C)C)C(=O)CCC(=O)Nc2ccccn2)cc1	none
Cc1ccc(C)c(NC(=O)CN(C)C(=O)c2cc(-c3cccs3)nn2-c2ccccc2)c1	none
Cc1[nH]nc2c1C(c1ccco1)C(C#N)=C(N)O2 (stereo not drawn)	none
Cc1ccc(OCCn2cc(/C=C(\C#N)C(=O)NCC3CCCO3)c3ccccc32)cc1C (stereo not drawn)	MazEF act 114
N#Cc1ccccc1Cn1cc(/C=C/[N+](=O)[O-])c2ccccc21	none
Nc1ccccc1C#CC(=O)c1ccccc1	none
COc1cc(/C=N/NC(=O)CSc2cc(C)c(Br)cc2C)ccc1O	none
O=C(c1ccc(Cl)cc1)N1CCC(c2nc(-c3cccs3)no2)CC1	Bead autofluor 23989
Cn1ccnc1SCC(=O)c1c(N)n(C)c(=O)n(C)c1=O	none
CCOC(=O)C1=C(O)CSC1=Nc1ccc(Cl)cc1	Bead autofluor 16689
CCOC(=O)C1=C(CNCc2ccc(C)cc2)NC(=O)NC1c1cc(C)ccc1C (stereo not drawn)	Bead autofluor 17821
Cc1ccc(C)c(S(=O)(=O)NCc2ccc(C(=O)N3CCN(C)CC3)cc2)c1	Bead autofluor 16472, BoNT A protease inconclusive
Cc1ccc2nc(SCC(=O)Nc3ccc4sc(C)nc4c3)c(C#N)cc2c1	MazEF act 168
Oc1ccc(Cl)cc1C=Nc1ccccc1Br	none
COC(=O)c1ccccc1NC(=O)CSc1nnc(C(C)NC(=O)c2ccc(Cl)cc2Cl)n1C (stereo not drawn)	Bead autofluor 22829
O=C(CCN1C(=O)COc2ccccc21)NCCCN1CCc2ccccc2C1	Bead autofluor 18721
Nc1nc(Nc2cccc(F)c2)nc(NCc2ccco2)c1[N+](=O)[O-]	MazEF act 66 (no result: Anthrax LF inh2, BoNT F protease, Bead autofluor, BoNT A protease)
CC1Cc2ccccc2N1C(=O)CSc1ncccn1 (stereo not drawn)	Bead autofluor inconclusive
CN(Cc1ccccc1)C(=O)CSc1nc2ccccc2c(=O)n1Cc1ccco1	none
CCc1ccccc1OCC(=O)N1CCN(c2ncccn2)CC1	none (no result: Anthrax LF inh2, BoNT F protease, Bead autofluor, BoNT A protease)
Cc1ccc(C)c(OCC(=O)Nc2nc3ccc([N+](=O)[O-])cc3s2)c1C	Bead autofluor 22520, BoNT A protease inconclusive
Cc1c(NC(=O)CSc2nnc(C(C)Oc3ccc(Cl)cc3)n2-c2ccccc2)c(=O)n(-c2ccccc2)n1C (stereo not drawn)	Bead autofluor 18398
Cc1ccc(C(=O)COC(=O)c2cnccn2)cc1	none
CCSC1=N/C(=C\c2ccc3c(c2)OCO3)C(=O)S1	none
Oc1c(Cl)cc(Cl)cc1CNc1ccc(Br)cn1	PfHsp40 rescue inconclusive
CCc1ccc(C(C)NC(=O)/C=C/c2ccc(Br)cc2)cc1 (stereo not drawn)	Bead autofluor 22674
O=C(CCCOc1ccc(Cl)cc1Cl)N1CCN(c2ccccn2)CC1	Bead autofluor 16837
CC(C)Nc1cc(C(F)(F)F)nc(-c2ccccn2)n1	Bead autofluor 20659
COc1ccc(C(C)=O)cc1COC(=O)c1cnc(Cl)c(Cl)c1	none
CCCCNC(=O)c1cc2c(=O)n3cccc(C)c3nc2n(Cc2ccncc2)c1=N	Bead autofluor 24016
CCOC(=O)/C=C1\CC(=O)Nc2cc(C)c(C)cc2N1	Bead autofluor 20731
CC1(C)Cc2cccc(OCC(=O)Nc3ccccc3C(F)(F)F)c2O1	Bead autofluor inconclusive
